Each structure is given as a SMILES string.

The target in experiment [1] is T1, Serine/threonine-protein kinase TBK1 (Homo sapiens) (UniProt Q9UHD2).
T1 sequence (whole entry): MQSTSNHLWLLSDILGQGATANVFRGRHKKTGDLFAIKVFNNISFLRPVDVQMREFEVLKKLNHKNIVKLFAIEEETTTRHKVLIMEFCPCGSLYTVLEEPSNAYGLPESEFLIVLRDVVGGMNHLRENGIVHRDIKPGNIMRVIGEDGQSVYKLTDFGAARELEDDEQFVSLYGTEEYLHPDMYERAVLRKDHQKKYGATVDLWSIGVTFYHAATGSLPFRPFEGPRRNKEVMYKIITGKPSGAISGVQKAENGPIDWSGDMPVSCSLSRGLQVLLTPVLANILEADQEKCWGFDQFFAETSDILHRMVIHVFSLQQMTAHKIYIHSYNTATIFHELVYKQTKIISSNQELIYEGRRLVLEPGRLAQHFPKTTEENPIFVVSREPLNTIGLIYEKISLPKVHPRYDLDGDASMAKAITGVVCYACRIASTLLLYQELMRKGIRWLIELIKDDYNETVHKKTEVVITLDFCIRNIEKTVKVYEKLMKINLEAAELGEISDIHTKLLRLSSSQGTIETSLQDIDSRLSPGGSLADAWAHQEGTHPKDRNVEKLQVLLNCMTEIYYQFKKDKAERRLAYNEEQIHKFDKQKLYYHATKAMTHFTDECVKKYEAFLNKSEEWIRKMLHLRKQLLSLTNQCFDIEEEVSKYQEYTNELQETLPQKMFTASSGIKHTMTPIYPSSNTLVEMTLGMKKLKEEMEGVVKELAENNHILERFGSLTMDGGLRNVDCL
To be noted: at 10 µM.

The target in experiment [2] is T2, TGF-beta receptor type-1 (Homo sapiens) (UniProt P36897).
T2 sequence (whole entry): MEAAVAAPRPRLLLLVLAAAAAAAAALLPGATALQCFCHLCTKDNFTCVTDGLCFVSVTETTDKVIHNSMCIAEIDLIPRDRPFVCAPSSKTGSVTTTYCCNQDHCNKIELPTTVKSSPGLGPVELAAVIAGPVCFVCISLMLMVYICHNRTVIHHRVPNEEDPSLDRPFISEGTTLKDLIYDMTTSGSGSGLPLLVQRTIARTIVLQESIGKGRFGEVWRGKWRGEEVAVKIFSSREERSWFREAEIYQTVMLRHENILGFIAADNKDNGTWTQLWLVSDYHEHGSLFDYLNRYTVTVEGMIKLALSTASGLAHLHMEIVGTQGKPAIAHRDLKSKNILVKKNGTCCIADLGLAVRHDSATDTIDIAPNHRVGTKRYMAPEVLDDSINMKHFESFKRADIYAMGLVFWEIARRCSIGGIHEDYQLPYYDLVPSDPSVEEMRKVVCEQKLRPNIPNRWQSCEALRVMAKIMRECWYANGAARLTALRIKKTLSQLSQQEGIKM
To be noted: at 1 µM.

Experiment [3] concerns the target T2, TGF-beta receptor type-1 (Homo sapiens). To be noted: at 10 µM.
Experiment [4] deals with Insulin-like growth factor 1 receptor (Homo sapiens) (UniProt P08069). To be noted: at 1 µM.
Insulin-like growth factor 1 receptor (Homo sapiens), sequence (P08069 31-736 limits assumed): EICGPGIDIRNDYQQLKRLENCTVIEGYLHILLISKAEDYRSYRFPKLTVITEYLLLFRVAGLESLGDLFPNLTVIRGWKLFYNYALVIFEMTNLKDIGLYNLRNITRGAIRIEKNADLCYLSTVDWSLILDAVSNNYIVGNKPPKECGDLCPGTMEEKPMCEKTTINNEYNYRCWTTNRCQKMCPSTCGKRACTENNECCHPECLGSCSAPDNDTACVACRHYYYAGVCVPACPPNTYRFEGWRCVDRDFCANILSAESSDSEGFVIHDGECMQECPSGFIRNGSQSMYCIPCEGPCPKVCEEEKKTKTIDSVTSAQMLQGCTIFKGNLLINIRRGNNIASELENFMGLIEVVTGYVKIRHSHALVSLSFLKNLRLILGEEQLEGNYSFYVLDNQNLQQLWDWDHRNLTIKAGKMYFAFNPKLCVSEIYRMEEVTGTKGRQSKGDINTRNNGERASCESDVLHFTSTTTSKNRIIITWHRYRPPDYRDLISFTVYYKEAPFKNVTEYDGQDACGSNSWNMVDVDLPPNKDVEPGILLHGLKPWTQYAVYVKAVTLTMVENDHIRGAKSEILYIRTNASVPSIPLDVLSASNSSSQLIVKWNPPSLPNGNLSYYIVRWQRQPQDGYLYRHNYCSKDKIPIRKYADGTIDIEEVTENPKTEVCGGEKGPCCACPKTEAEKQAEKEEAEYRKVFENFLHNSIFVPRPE
Insulin-like growth factor 1 receptor (Homo sapiens), sequence (P08069 741-1367 limits assumed): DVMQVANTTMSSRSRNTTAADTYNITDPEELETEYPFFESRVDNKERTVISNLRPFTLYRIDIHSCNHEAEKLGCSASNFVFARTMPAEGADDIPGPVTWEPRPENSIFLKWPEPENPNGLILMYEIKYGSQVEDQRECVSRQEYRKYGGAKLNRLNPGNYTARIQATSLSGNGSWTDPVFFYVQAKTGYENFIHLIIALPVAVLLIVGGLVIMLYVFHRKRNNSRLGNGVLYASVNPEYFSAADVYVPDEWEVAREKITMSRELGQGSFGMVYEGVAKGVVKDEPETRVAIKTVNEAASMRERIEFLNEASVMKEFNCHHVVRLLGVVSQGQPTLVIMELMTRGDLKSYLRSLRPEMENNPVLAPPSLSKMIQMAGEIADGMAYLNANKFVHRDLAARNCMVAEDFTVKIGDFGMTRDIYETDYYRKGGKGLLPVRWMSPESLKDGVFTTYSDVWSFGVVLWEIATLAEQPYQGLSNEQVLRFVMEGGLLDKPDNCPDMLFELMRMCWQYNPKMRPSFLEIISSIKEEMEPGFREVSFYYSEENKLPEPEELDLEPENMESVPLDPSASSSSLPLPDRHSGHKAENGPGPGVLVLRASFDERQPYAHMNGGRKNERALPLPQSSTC
Experiment [5] has the same target. To be noted: at 10 µM.
The target of experiment [6] is T3, Inhibitor of nuclear factor kappa-B kinase subunit alpha (Homo sapiens) (UniProt O15111).
T3 sequence (whole entry): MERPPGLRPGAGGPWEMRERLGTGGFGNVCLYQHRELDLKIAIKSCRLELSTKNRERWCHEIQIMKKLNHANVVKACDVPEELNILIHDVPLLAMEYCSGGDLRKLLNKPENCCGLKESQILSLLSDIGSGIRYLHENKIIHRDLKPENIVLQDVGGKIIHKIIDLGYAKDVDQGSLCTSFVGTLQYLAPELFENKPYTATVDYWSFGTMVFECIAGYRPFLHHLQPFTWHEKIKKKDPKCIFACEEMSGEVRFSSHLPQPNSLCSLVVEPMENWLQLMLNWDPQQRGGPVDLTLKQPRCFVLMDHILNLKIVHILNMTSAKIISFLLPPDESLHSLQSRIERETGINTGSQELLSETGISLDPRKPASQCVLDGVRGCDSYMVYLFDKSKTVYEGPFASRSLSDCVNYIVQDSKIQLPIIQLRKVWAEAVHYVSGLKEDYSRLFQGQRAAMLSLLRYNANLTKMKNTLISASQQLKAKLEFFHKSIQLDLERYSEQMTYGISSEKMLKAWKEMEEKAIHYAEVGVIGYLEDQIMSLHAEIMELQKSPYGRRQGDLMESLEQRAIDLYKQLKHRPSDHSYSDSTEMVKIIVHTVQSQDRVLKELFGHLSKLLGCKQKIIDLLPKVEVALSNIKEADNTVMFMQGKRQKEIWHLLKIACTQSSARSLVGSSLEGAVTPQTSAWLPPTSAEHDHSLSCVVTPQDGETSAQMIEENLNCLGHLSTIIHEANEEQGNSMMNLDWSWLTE
As to conditions: at 1 µM.

Experiment [7] addresses T3, Inhibitor of nuclear factor kappa-B kinase subunit alpha (Homo sapiens). As to conditions: at 10 µM.
Experiment [8] has as its target T4, Inhibitor of nuclear factor kappa-B kinase subunit beta (Homo sapiens) (UniProt O14920).
T4 sequence (whole entry): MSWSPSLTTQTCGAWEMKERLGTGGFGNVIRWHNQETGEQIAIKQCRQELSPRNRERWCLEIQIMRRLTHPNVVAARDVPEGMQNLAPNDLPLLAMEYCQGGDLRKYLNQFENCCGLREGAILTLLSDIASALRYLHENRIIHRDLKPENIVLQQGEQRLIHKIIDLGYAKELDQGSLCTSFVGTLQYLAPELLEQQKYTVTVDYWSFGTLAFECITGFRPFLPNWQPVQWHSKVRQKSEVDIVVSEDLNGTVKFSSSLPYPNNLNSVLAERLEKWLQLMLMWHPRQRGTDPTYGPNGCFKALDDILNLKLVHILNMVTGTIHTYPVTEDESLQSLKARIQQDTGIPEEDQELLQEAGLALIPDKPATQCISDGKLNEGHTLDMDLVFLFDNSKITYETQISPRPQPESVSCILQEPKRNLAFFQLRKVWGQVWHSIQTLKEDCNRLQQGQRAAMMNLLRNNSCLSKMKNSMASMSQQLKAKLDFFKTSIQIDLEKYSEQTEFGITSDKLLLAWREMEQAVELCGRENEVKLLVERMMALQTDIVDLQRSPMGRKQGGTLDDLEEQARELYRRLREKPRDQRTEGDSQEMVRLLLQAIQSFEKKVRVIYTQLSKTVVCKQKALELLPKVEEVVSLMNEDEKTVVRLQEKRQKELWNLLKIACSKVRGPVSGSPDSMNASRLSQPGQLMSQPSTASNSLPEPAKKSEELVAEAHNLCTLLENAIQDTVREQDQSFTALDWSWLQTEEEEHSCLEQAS
To be noted: at 1 µM.

The target in experiment [9] is T4, Inhibitor of nuclear factor kappa-B kinase subunit beta (Homo sapiens). As to conditions: at 10 µM.

Regarding `CCCCc1c(-c2ccc(OC)cc2)[nH]c2nccnc12`, the residual activity in experiment [1] is 59%; in experiment [2] it was 84%; in experiment [3], 73%; in experiment [4], 61%; in experiment [5] it was 51%; in experiment [6], 87%. The residual activity was determined as 87% in [7], 109% in experiment [8] and 101% in experiment [9].

As usually defined, the residual activity is the signal under treatment as a percentage of the control signal.
